# Measurements as given in ChEMBL document CHEMBL1961873, “Compounds: GSK PKIS; Assays: Nanosyn kinase panel” (2012).
# Biological target: Serine/threonine-protein kinase PAK 2 (Homo sapiens) (UniProt Q13177);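 also: reported values are mean inhibition of PAK2, averaged over measurements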
# Details: at 1 µM
# Sequence of Serine/threonine-protein kinase PAK 2 (Homo sapiens) (Q13177 whole entry): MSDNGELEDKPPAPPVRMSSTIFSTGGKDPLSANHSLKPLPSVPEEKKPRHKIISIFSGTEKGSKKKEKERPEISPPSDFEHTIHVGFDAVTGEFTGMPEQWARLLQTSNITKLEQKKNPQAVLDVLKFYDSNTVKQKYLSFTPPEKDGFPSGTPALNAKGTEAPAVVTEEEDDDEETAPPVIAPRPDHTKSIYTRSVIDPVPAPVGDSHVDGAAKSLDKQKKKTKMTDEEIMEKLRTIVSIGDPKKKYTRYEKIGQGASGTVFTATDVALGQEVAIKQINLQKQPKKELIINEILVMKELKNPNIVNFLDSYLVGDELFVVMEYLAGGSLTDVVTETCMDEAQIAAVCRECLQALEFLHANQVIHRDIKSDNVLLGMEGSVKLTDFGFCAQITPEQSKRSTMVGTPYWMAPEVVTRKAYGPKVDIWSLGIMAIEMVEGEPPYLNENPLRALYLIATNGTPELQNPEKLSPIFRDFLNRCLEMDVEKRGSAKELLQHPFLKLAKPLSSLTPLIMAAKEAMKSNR
row,Structure (SMILES),inhibition [%]
1,CNC(=O)c1cncc(/C=C/c2c(C)cccc2C)c1,-0.05
2,COc1cc(Nc2ncc3c(C)nc(-c4cccc(C(F)(F)F)c4)n3n2)cc(OC)c1OC,2.81
3,CCN(CC)Cc1ccc(Nc2nccc(-c3cnn4ncccc34)n2)cc1,3.41

# Biological target: Serine/threonine-protein kinase PAK 3 (Homo sapiens) (UniProt O75914)
# Sequence (O75914 whole entry, looked up): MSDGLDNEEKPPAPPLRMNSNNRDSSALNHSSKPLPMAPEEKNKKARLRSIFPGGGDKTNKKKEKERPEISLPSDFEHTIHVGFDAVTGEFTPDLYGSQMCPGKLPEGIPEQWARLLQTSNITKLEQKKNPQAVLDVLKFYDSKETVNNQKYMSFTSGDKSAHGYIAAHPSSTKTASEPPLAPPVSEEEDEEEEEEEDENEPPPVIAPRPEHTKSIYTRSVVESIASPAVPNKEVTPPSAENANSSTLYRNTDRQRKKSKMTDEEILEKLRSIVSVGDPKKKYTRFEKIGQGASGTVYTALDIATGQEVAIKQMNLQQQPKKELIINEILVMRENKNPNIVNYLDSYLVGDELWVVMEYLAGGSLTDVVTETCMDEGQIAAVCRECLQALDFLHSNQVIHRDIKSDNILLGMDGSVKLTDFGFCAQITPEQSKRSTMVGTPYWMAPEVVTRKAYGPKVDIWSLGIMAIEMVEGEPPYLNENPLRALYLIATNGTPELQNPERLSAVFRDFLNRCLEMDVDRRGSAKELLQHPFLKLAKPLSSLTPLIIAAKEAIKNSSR
# Details: at 0.1 µM
row,Structure (SMILES),inhibition [%]
1,COc1cccc(/C=N/Nc2ncnc3c2cnn3-c2cccc(OC)c2)c1,2.7
2,COc1ccc2ncn(-c3cc(O[C@H](C)c4ccccc4Cl)c(C(N)=O)s3)c2c1,5.49
3,O=C(Nc1n[nH]c2cc(-c3cc(F)ccc3F)ccc12)C1CC1,2.86
4,COc1ccc(-c2ccc3c(NC(=O)C4CC4)n[nH]c3n2)cc1,3.36
5,Clc1ccc(CNc2nccc(-c3cnn4ncccc34)n2)cc1,-0.26
6,CN(C)CCOc1ccc(-c2cc(-c3ccc4c(c3)CCC4=NO)c(-c3ccncc3)o2)cc1,-1.69
7,COc1cc(N2CCN(C(C)C)CC2)ccc1Nc1nc(Nc2ccc(F)cc2C(=O)NC[C@@H](O)CO)c2cc[nH]c2n1,4.85
8,Cc1ccc(C(=O)NC(C)C)cc1-c1ccc(C(=O)NCC2CC2)cc1,-3.81
9,O=C(Nc1ccc(Oc2ccc3[nH]c(NC(=O)c4ccccc4)nc3c2)cc1)Nc1cc(C(F)(F)F)ccc1F,2.23
10,Cc1ccc(C(=O)NC2CCC2)cc1-c1ccc(C(=O)NCC2CC2)cc1,3.41
11,O=C1Nc2ccc(I)cc2C1=Cc1cc(Br)c(O)c(Br)c1,3.52
12,COc1cc(C)c(N(C)C(=O)CN(C)C)cc1Nc1nc(Nc2cccc(F)c2C(N)=O)c2cc[nH]c2n1,1.47
13,NS(=O)(=O)c1ccc(N/N=C2\C(=O)Nc3ccc(-c4cnco4)cc32)cc1,1.7
14,CS(=O)(=O)CCNCc1ccc(-c2ccc3ncnc(Nc4ccc(OCc5ccccc5)c(Br)c4)c3c2)o1,5.05
15,COc1cccc(-n2cnc3c(N/N=C/c4ccncc4)ncnc32)c1,-1.14
16,Cc1ccc(NC(=O)c2ccoc2)cc1-c1ccc(C(=O)NCC2CC2)cc1,2.22
17,COc1ccc2cc(-c3c(-c4ccncc4)nc(-c4ccc([S+](C)[O-])cc4C)n3C)ccc2c1 (stereo unspecified),-0.99

row,Structure (SMILES),inhibition [%]
1,CCS(=O)(=O)c1ccc(OC)c(Nc2ncc(-c3cccc(-c4ccccc4F)c3)o2)c1,-0.65
2,Fc1ccc(-c2ncn(C3CCNCC3)c2-c2ccnc(Oc3ccc(F)c(F)c3)n2)cc1,4.91
3,COc1ccc2cc(-c3c(-c4ccncc4)nc(-c4ccc(S(C)(=O)=O)cc4C)n3C)ccc2c1,5.62
4,O=C1NC(=O)C(c2cccc(Cl)c2)=C1Nc1ccc(Cl)c(C(=O)O)c1,3.53
5,CN(C)c1ccc2c(c1)/C(=C/Nc1ccc(S(N)(=O)=O)cc1)C(=O)N2,1.32
6,CN(c1ccc(NC(=O)Nc2c(Cl)cccc2Cl)cc1)c1ccnc(Nc2cccc(CS(C)(=O)=O)c2)n1,1.56
7,COc1ccc(C2=C(N3CCc4ccccc43)C(=O)NC2=O)cc1,4.96
8,NS(=O)(=O)c1ccc(Nc2cc(-c3ccc(O)c(F)c3)n[nH]2)cc1,-4.62
9,COc1cc2ncn(-c3cc(OCCc4ccccc4)c(C(N)=O)s3)c2cc1OC,2.35
10,CN1CCN(CCCNc2nc3ccc(Oc4ccc(NC(=O)Nc5cc(C(F)(F)F)ccc5F)cc4)cc3[nH]2)CC1,1.62
11,CCc1ccc(Oc2nccc(-c3c(-c4ccc(F)cc4)ncn3C3CCNCC3)n2)cc1,4.22
12,CCS(=O)(=O)c1ccc(OC)c(Nc2ncc(-c3ccccc3Cl)o2)c1,-0.53
13,c1ccc(-c2n[nH]cc2-c2ccnc(-c3ccc(OCCN4CCOCC4)cc3)c2)nc1,3.54
14,COc1cc(Nc2ncc3c(C)nc(-c4cccc(Oc5ccccc5)c4)n3n2)cc(OC)c1OC,2.09
15,CNC(=O)c1cncc(/C=C/c2c(C)cccc2C)c1,-0.14
16,COc1cc(Nc2ncc3c(C)nc(-c4cccc(C(F)(F)F)c4)n3n2)cc(OC)c1OC,3.31
17,CCN(CC)Cc1ccc(Nc2nccc(-c3cnn4ncccc34)n2)cc1,4.82

# Biological target: Serine/threonine-protein kinase PAK 3 (Homo sapiens) (UniProt O75914)
# Details: at 1 µM
row,Structure (SMILES),inhibition [%]
1,COc1cccc(/C=N/Nc2ncnc3c2cnn3-c2cccc(OC)c2)c1,4.34
2,COc1ccc2ncn(-c3cc(O[C@H](C)c4ccccc4Cl)c(C(N)=O)s3)c2c1,6.75
3,O=C(Nc1n[nH]c2cc(-c3cc(F)ccc3F)ccc12)C1CC1,2.97
4,COc1ccc(-c2ccc3c(NC(=O)C4CC4)n[nH]c3n2)cc1,3.17
5,Clc1ccc(CNc2nccc(-c3cnn4ncccc34)n2)cc1,0.29
6,CN(C)CCOc1ccc(-c2cc(-c3ccc4c(c3)CCC4=NO)c(-c3ccncc3)o2)cc1,-1.63
7,COc1cc(N2CCN(C(C)C)CC2)ccc1Nc1nc(Nc2ccc(F)cc2C(=O)NC[C@@H](O)CO)c2cc[nH]c2n1,6.19
8,Cc1ccc(C(=O)NC(C)C)cc1-c1ccc(C(=O)NCC2CC2)cc1,-3.2
9,O=C(Nc1ccc(Oc2ccc3[nH]c(NC(=O)c4ccccc4)nc3c2)cc1)Nc1cc(C(F)(F)F)ccc1F,2.99
10,Cc1ccc(C(=O)NC2CCC2)cc1-c1ccc(C(=O)NCC2CC2)cc1,3.03
11,O=C1Nc2ccc(I)cc2C1=Cc1cc(Br)c(O)c(Br)c1,5.78
12,COc1cc(C)c(N(C)C(=O)CN(C)C)cc1Nc1nc(Nc2cccc(F)c2C(N)=O)c2cc[nH]c2n1,2.79
13,NS(=O)(=O)c1ccc(N/N=C2\C(=O)Nc3ccc(-c4cnco4)cc32)cc1,2.52
14,CS(=O)(=O)CCNCc1ccc(-c2ccc3ncnc(Nc4ccc(OCc5ccccc5)c(Br)c4)c3c2)o1,4.4
15,COc1cccc(-n2cnc3c(N/N=C/c4ccncc4)ncnc32)c1,0.31
16,Cc1ccc(NC(=O)c2ccoc2)cc1-c1ccc(C(=O)NCC2CC2)cc1,1.14
17,COc1ccc2cc(-c3c(-c4ccncc4)nc(-c4ccc([S+](C)[O-])cc4C)n3C)ccc2c1 (stereo unspecified),-1.45

row,Structure (SMILES),inhibition [%]
1,CCS(=O)(=O)c1ccc(OC)c(Nc2ncc(-c3cccc(-c4ccccc4F)c3)o2)c1,-0.27
2,Fc1ccc(-c2ncn(C3CCNCC3)c2-c2ccnc(Oc3ccc(F)c(F)c3)n2)cc1,5.71
3,COc1ccc2cc(-c3c(-c4ccncc4)nc(-c4ccc(S(C)(=O)=O)cc4C)n3C)ccc2c1,4.99
4,O=C1NC(=O)C(c2cccc(Cl)c2)=C1Nc1ccc(Cl)c(C(=O)O)c1,3.74
5,CN(C)c1ccc2c(c1)/C(=C/Nc1ccc(S(N)(=O)=O)cc1)C(=O)N2,2.05
6,CN(c1ccc(NC(=O)Nc2c(Cl)cccc2Cl)cc1)c1ccnc(Nc2cccc(CS(C)(=O)=O)c2)n1,1.38
7,COc1ccc(C2=C(N3CCc4ccccc43)C(=O)NC2=O)cc1,5.37
8,NS(=O)(=O)c1ccc(Nc2cc(-c3ccc(O)c(F)c3)n[nH]2)cc1,-3.25
9,COc1cc2ncn(-c3cc(OCCc4ccccc4)c(C(N)=O)s3)c2cc1OC,2.82
10,CN1CCN(CCCNc2nc3ccc(Oc4ccc(NC(=O)Nc5cc(C(F)(F)F)ccc5F)cc4)cc3[nH]2)CC1,2.65
11,CCc1ccc(Oc2nccc(-c3c(-c4ccc(F)cc4)ncn3C3CCNCC3)n2)cc1,5.69
12,CCS(=O)(=O)c1ccc(OC)c(Nc2ncc(-c3ccccc3Cl)o2)c1,0.98
13,c1ccc(-c2n[nH]cc2-c2ccnc(-c3ccc(OCCN4CCOCC4)cc3)c2)nc1,3.78
14,COc1cc(Nc2ncc3c(C)nc(-c4cccc(Oc5ccccc5)c4)n3n2)cc(OC)c1OC,4.11
15,CNC(=O)c1cncc(/C=C/c2c(C)cccc2C)c1,0.85
16,COc1cc(Nc2ncc3c(C)nc(-c4cccc(C(F)(F)F)c4)n3n2)cc(OC)c1OC,7.5
17,CCN(CC)Cc1ccc(Nc2nccc(-c3cnn4ncccc34)n2)cc1,6
